# According to PubChem BioAssay (NCI):
# About 79,000 compounds went through this panel and 15% of them were active in at least one assay; those are over-represented in the sample as a whole. The source made the active and inactive calls. Rule as the data show it: active = growth inhibition above about 70%; inactive = the rest.
# Experiment: NCI Yeast Anticancer Drug Screen. Data for the mlh1 rad18 strain (AID 175)
# Settings: S. cerevisiae mlh1 rad18 strain growth inhibition; at 50.0 µM (retest, dose inferred, filed as 5.0); hits give high values
# How it was run: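 Vehicle-treated cultures served as the reference for growth inhibition in a yeast strain carrying DNA damage repair alterations exposed to each compound.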
row,Structure (SMILES),growth inhibition
1,S=C(S)NN1CCOCC1,92% (active)
2,COc1cc2c3c(cccc3c1)C(=O)N(CCN(C)C)C2=O,55% (inactive)
3,COC(=O)C1=C(C)NC(C)=C(C(=O)OCCCN2CCC(c3ccccc3)(c3ccccc3)CC2)C1c1cccc([N+](=O)[O-])c1 (centres undefined),98% (active)
4,c1ccc2c(c1)Oc1cccc3cccc-2c13,99% (active)
5,CN(C)CCOc1ccc2c(c1)C/C(=C/c1ncc([N+](=O)[O-])n1C)C2=O,82% (active)
6,Cc1ccc(CCC2=CCCc3c2ccc2ccccc32)cc1,16% (inactive)
7,CNC(=O)OCc1c(COC(=O)NC)c(-c2ccc(Cl)c(Cl)c2)n2c1CCC2,97% (active)
8,Clc1ccccc1C1OC1c1ccccc1Cl (centres undefined),100% (active)
9,O=[N+]([O-])c1cc(CCl)ccc1CCl,99% (active)
10,O=C1C=CC(=O)c2c(O)c(Nc3ccc(OC(F)(F)F)cc3)c(Cl)c(O)c21,76% (active)
11,S=c1[nH]nc(Nc2ccc(Cl)cc2)s1,19% (inactive)
12,Cn1ccnc1Oc1ccc(Cl)cc1,74% (active)
13,BrCc1cccc2ccc3cccc(CBr)c3c12,96% (active)
14,O=C1c2ccccc2-c2nc3ccccc3nc21,99% (active)
15,CCCCCCCCCCCCCCCCCCNC,94% (active)
16,Oc1ccc(NCn2c(=S)sc3ccccc32)cc1,100% (active)
17,O=C1C2CC[C@@H]3C(=O)C(Cl)(Cl)[C@@H]3CCC2C1(Cl)Cl (some centres undefined),88% (active)
18,CC[n+]1ccc2c(C)c3[nH]c4ccc(O)cc4c3c(C)c2c1,30% (inactive)
19,Cc1ccc(-n2cc(-c3ccc(Cl)cc3)c(C#N)c2N)cc1,55% (inactive)
